The record followed here is ChEMBL document CHEMBL4513216, “Probing the Open Global Health Chemical Diversity Library for Multistage-Active Starting Points for Next-Generation Antimalarials” (ACS Infect Dis, 2020).

Among all 69,000 compounds or so, about 8,600 (12%) showed an effect of 50% or more. The list comes from a sample in which strong results are over-represented; it also holds similar structures and randomly drawn compounds.

In the assay the test system is Plasmodium berghei. Nature of the assay: Screen against P. berghei liver stage (PbLuc), transformed with Luciferase, at 10uM. Conditions: tested at 10 uM. The assay is classed as functional, HepG2.
For the molecule `Cc1nc(CN2CC[C@@H](OCC3CC3)[C@@H]2Cc2cccnc2)cs1`, the INHIBITION is reported as 10.5%.
With `COCCN1CCN(Cc2c(C3CCNCC3)[nH]c3ncccc23)CC1` the figure was -12.9%.
As for `Cn1cc(-c2cc(C(F)F)n3nc(CCC(=O)O)nc3n2)cn1`, the INHIBITION was -24.1%.
`CC(C)N1CCC2(CCCN(C(=O)c3cncn3C)C2)CC1`: the INHIBITION was found to be 23.1%.
With `O=C(NCCS(=O)(=O)N1CCc2ccccc21)c1c(O)cc(F)cc1F` the figure was 42%; with `CCn1nc(C)cc1C(=O)N1C[C@@H]2C[C@@H](C)O[C@@H]2C1`, 1.7%.
Consider `Cc1cc(C)c(CNC(=O)C2CCN(c3cnccn3)CC2)c(=O)[nH]1`, for which the INHIBITION is reported as 12.255%.
With `CCO[C@@H]1CO[C@@]2(CCN(Cc3ccc4c(c3)OCO4)C2)C1` the figure was 18.6%.
With `CCC1COC2(CCN(C(=O)c3ccco3)CC2)C1` (centres undefined) the figure was 22.9%; with `CNc1cc(C2CN(C(=O)c3ccn(C)n3)CCO2)nc(C)n1` (centres undefined), -29%; with `CN1CCOC(CNC(=O)CCCc2ccccc2)C1` (centres undefined), -4.15%.
Turning to `O=C1CC(NCc2cnc(C3CCCCC3)nc2)CN1c1ccccc1` (centres undefined), the INHIBITION was found to be 56.5%.
In the case of `CCc1nc2ccccc2n1C(CC)C(=O)N(C)Cc1nc(C)c[nH]1` (centres undefined), the INHIBITION turned out to be 12.9%.
For `CN(C)C(=O)c1cnc2n1CCN(Cc1ccncc1)C2`, the INHIBITION was found to be 24.1%.
For the molecule `O=C(Cn1ncc(N2CCCC2)cc1=O)Nc1ccc2nccnc2c1`, the INHIBITION is on record as 6.69%.
On to `CNC(=O)COc1cccc(CNC(=O)c2c(C)noc2C(C)C)c1`, for which the INHIBITION is 37.4%.
For `Cc1ccc(C(=O)N2CCCS2(=O)=O)cc1Cl`, the INHIBITION is recorded as 21.1%.
With `CCc1nc(C2CCCN2C(=O)c2cnc[nH]2)no1` (centres undefined) the figure was 37.9%; with `O=C(C1CCCN(Cc2ccccc2)C1)N1CCc2sccc2C1` (centres undefined), 48.8%.
As to `Cc1cc(C)c(CNC(=O)NCC2COCCO2)c(=O)[nH]1` (centres undefined), the INHIBITION was 23.45%.
As for `O=C(c1nnn(-c2ccccc2)n1)N(CCO)CCO`, the INHIBITION is reported as -7.77%.
In the case of `COc1ccc(OCCNC(=O)CN(C)Cc2nnc(C)n2C)cc1`, the INHIBITION is recorded as -10.8%.
For `CN(C)c1ncccc1CNC(=O)NCC(c1cccs1)N(C)C` (centres undefined), the INHIBITION came to 23.2%.
Take `Cc1ccc(CN2C[C@H]3C[C@H](C(=O)NCC4CC4)N(C)[C@H]3C2)o1`: the INHIBITION was 18.6%.
In the case of `Cc1cccc(CN2CC[C@@H]3[C@@H]2CCN3C(=O)Cc2ccsc2)n1`, the INHIBITION stood at 63.8%.
With `CC(=O)N1CCCN(C(=O)c2ccc(Cn3ccccc3=O)o2)CC1`, the INHIBITION was found to be 19.45%.
With `CCCn1ccnc1CN1CCCC1c1cccc(-n2ccnc2)n1` (centres undefined) the figure was 42.4%.
For `FC(F)(F)CN1CCC(CNc2nc3ccccc3o2)C1` (centres undefined), the INHIBITION came out at 24.8%.
With `O=C(Cc1ccsc1)N1C[C@@H]2OCCN(c3cnccn3)[C@@H]2C1`, the INHIBITION worked out at 52.3%.
In the case of `O=C(Cn1ccc2ccc(F)cc21)NC[C@@H]1CCCN2CCCC[C@H]12`, the INHIBITION is 58.3%.
As to `Cn1cc(CN2CCCN(C(=O)c3ccccn3)CC2)cn1`, the INHIBITION was determined as -13.35%.
With `CC(=O)NCc1cc2n(n1)CCN(Cc1cc(-c3ccccc3)no1)C2` the figure was 32.2%; with `CC(C)NC(=O)NC[C@H]1OC[C@@H](NCc2ccc(S(C)(=O)=O)cc2)[C@@H]1O`, 49.5%; with `Cc1ncsc1C(=O)N(C)Cc1cccnc1`, -4.865%.
For `COc1ccc(-c2cn3c(n2)CO[C@@H](CNCc2ccccn2)C3)cc1`, the INHIBITION worked out at 66.9%.
As for `Cc1ccc2c(c1)CN(C(=O)c1cccnc1)C(CN(C)C)CO2` (centres undefined), the INHIBITION worked out at 46%.
Take `Cc1cnc(CN(C)Cc2cc3c(cc2OC(F)F)OCO3)o1`: the INHIBITION was 60%.
`COc1ccc(C2SC(C)=Nc3c2c(=O)[nH]n3C2CCCC2)cc1O` (centres undefined): the INHIBITION is reported as -6.09%.
On to `Cc1cccc(CN2CCn3c(C(=O)N(C)C)cnc3C2)c1`, for which the INHIBITION is given as 50.9%.
With `N#Cc1cccnc1N1CCCN(C(=O)CCc2nccs2)CC1` the figure was -19.4%; with `Cc1cc(=O)[nH]c(-n2nc(-c3ccccc3)cc2N)n1`, 65.2%; with `CC(C)C(Sc1nncn1C1CC1)C(=O)NCc1cccnc1` (centres undefined), -38%.
With `CCCc1nnc(NCCc2noc(C3CC3)n2)o1` the figure was 16.5%.
As to `Cn1cccc1C(=O)NC1(C(=O)NCC2CC2)CCCC1`, the INHIBITION turned out to be 8.38%.
`CC(CNC(=O)c1cc(Cl)ccc1I)N1CCCC1` (centres undefined): the INHIBITION is 30.5%.
On to `Cc1ccc(C(=O)N2CCCC(n3cncn3)C2)o1` (centres undefined), for which the INHIBITION stood at 60.1%.
For `CCCC1(CO)CCCN(Cc2ncccn2)C1` (centres undefined), the INHIBITION is -36.5%.
As to `NCC(CO)Cc1cccc(OC(F)(F)F)c1` (centres undefined), the INHIBITION worked out at -14.5%.
`O=C1N(Cc2cccc(F)c2)CCC12CCCN(c1ncc(F)cn1)C2` (centres undefined): the INHIBITION is 8.66%.
With `Cc1cc(NCC2CCS(=O)(=O)C2)n2nc(C)cc2n1` (centres undefined), the INHIBITION was 47%.
With `OC1CCN(CCCNc2nccc(C3CCCC3)n2)CC1`, the INHIBITION was 31.4%.
Regarding `CN(Cc1nnc2n1CCC2)C(=O)c1ccc2c(c1)OCO2`, the INHIBITION was 16.8%.
For `Fc1ccccc1CN1CCCC2(CCN(c3ncccn3)C2)C1` (centres undefined), the INHIBITION worked out at 74.9%.
With `O=C(CCn1cncn1)NCC1CCOC1` (centres undefined) the figure was 54.5%.
